Measured values reported in the supplement of paper PMC10849652.
The full data set covers some 7,900 targets. This sample favours those with a hit. About 0.6% of all pairs of compound and target were hits. Values without a mark were called inactive.

Key:
Test in all cases: log2 fold change, soluble protein after heating vs DMSO (PISA); higher = thermal stabilisation; K562 cells, 10 uM, 30 min; active = over 0.2 and 3.5 SD of the protein, either way, in both replicates (recomputed)
erlotinib = compound: C#Cc1cccc(Nc2ncnc3cc(OCCOC)c(OCCOC)cc23)c1 [erlotinib]
Method in brief: (§1)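 Soluble protein was quantified by TMTpro 16plex LC-MS/MS after channel sums were equalised. It was obtained as the supernatant after 21,000xg for 90 min from pooled aliquots of K562 cells (2×10^6 cells/mL, 10 μM compound, 30 min) heated for 3 min across 48°C-58°C and extracted in PBS with 0.5% NP-40 at 4°C. Thermal stability values are relative to control samples and come from duplicates. They are given as log2 fold changes.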

[1] = compound: C/C(=N\NC(=O)C1=CC(=CC=C1)S(=O)(=O)N2CCOCC2)/C3=C(C=CC(=C3)Cl)O
Method in brief: as §1

[2] = compound: C1=CC(=C(C=C1Cl)C2=NC3=NC=CN=C3C(=N2)NC4=CC=NC=C4)F
Method in brief: as §1

[3] = compound: C1=CC(=CC=C1C2=NC3=C(N2)C=C(C=C3)C(=O)N)OC4=CC=C(C=C4)Cl
Method in brief: as §1

[4] = compound: C1=CC2=C(C=CC(=C2)/C=C\3/C(=O)NC(=NCC4=CC=CS4)S3)N=C1
Method in brief: as §1

[5] = compound: C1=CC2=NC=CN=C2C=C1/C=C/3\C(=O)NC(=O)S3
Method in brief: as §1

[6] = compound: C1=CC=C(C=C1)C2=NC(=C(N2)C3=CC=NC=C3)C4=CC(=C(C=C4)Cl)O
Method in brief: as §1

[7] = compound: C1=CC=C2C(=C1)C3=NNC4=CC=CC(=C43)C2=O
Method in brief: as §1

[8] = compound: C1CCN(C1)C(=O)NC2=CC=CC(=C2)NC3=NC=C(C(=N3)NCCC4=CN=CN4)Br
Method in brief: as §1

[9] = compound: C1CN(CCC1(CC2=CC=C(C=C2)Cl)N)C3=NC=NC4=C3C=CN4
Method in brief: as §1

IRAK-1-4 Inhibitor I = compound: C1COCCN1CCN2C3=CC=CC=C3N=C2NC(=O)C4=CC(=CC=C4)[N+](=O)[O-] [IRAK-1-4 Inhibitor I]
Method in brief: as §1

ibrutinib = compound: C=CC(=O)N1CCC[C@@H](n2nc(-c3ccc(Oc4ccccc4)cc3)c3c(N)ncnc32)C1 [ibrutinib]
Method in brief: as §1

[10] = compound: CC(=O)c1cnc2ccc(-c3cc(Cl)c(O)c(Cl)c3)nc2c1N[C@H]1CC[C@H](CN(C)C)CC1
Method in brief: as §1

ralimetinib = compound: CC(C)(C)Cn1c(N)nc2ccc(-c3[nH]c(C(C)(C)C)nc3-c3ccc(F)cc3)nc21 [ralimetinib]
Method in brief: as §1

[11] = compound: CC(C)(O)CC(=O)NCCn1ccc2ncnc(Nc3ccc(Oc4cccc(C(F)(F)F)c4)c(Cl)c3)c21
Method in brief: as §1

[12] = compound: CC(C)C1=C2N=C(C=C(N2N=C1)NCC3=CC=CC=C3)NCCCCCCN
Method in brief: as §1

[13] = compound: CC(C)C[C@@H](C=O)NC(=O)[C@H](CC(C)C)NC(=O)[C@H](CC(C)C)NC(=O)OCc1ccccc1
Method in brief: as §1

pinometostat = compound: CC(C)N(C[C@H]1O[C@@H](n2cnc3c(N)ncnc32)[C@H](O)[C@@H]1O)[C@H]1C[C@@H](CCc2nc3cc(C(C)(C)C)ccc3[nH]2)C1 [pinometostat]
Method in brief: as §1

[14] = compound: CC1=C(C(CC(=O)N1)C2=CC=C(C=C2)C(F)(F)F)C(=O)NC3=C(C=C4C(=C3)C=NN4)F
Method in brief: as §1

[15] = compound: CC1=C(C2=C(C=C1)C(=O)C3=CC=CC=C3N2CCCN)C
Method in brief: as §1

UniProt Q9BV86, sequence (Q9BV86 whole entry, looked up): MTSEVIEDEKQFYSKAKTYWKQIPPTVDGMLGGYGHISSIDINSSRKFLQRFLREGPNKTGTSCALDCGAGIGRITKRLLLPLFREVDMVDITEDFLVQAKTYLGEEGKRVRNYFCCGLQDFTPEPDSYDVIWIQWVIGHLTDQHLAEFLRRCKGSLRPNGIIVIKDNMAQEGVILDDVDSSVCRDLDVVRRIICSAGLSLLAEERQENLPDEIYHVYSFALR
UniProt Q92621, sequence (Q92621 whole entry, looked up): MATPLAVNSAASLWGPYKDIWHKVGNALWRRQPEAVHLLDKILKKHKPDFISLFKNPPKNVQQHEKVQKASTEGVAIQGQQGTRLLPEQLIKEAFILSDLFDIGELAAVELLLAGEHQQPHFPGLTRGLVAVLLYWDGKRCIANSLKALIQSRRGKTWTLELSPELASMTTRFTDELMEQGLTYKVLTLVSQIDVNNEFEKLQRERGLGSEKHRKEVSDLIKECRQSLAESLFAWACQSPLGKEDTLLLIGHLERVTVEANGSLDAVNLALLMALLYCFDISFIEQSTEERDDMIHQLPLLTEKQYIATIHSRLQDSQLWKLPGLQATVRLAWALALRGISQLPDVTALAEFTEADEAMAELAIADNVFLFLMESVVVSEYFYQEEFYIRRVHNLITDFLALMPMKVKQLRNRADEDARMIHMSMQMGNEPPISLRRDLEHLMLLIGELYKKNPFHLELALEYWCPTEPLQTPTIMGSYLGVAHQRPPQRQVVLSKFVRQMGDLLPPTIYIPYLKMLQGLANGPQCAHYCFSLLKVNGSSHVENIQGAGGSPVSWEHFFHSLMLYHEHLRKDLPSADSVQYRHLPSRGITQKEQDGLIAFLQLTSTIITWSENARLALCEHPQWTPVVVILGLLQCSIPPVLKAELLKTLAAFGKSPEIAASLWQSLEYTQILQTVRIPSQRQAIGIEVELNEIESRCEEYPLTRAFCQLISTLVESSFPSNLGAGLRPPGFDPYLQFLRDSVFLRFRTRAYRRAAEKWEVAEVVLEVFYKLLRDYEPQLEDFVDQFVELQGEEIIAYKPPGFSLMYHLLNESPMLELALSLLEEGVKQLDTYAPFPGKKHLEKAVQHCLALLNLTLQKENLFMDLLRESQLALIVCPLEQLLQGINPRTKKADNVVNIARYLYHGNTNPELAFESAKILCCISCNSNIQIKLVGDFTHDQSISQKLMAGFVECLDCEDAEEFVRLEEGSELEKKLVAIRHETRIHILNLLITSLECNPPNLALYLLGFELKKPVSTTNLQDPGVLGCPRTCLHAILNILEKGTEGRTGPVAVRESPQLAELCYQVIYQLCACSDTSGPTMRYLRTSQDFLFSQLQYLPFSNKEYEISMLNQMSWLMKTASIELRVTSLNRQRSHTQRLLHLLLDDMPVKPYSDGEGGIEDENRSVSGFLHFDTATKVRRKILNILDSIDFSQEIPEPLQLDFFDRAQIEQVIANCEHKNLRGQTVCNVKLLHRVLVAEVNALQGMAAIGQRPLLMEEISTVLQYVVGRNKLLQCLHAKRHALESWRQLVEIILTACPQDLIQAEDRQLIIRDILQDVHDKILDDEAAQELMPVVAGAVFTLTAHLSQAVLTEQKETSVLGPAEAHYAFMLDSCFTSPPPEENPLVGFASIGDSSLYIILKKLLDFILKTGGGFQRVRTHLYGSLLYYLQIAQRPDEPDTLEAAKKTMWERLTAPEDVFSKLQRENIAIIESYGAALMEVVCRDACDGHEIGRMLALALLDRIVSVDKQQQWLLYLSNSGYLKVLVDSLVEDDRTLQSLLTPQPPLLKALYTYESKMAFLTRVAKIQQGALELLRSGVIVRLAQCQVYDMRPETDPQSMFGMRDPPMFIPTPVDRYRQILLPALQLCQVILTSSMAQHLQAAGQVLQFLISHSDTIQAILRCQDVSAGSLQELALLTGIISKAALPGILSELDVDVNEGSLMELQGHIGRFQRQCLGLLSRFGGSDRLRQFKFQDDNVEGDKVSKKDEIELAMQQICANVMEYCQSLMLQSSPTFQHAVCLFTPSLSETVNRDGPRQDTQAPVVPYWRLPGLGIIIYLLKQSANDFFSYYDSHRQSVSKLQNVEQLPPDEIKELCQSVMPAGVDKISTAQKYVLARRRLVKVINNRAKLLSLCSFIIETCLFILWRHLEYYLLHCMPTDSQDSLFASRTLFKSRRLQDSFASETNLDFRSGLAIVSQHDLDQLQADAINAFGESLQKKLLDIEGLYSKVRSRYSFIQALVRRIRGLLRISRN
UniProt Q92692, sequence (Q92692 whole entry, looked up): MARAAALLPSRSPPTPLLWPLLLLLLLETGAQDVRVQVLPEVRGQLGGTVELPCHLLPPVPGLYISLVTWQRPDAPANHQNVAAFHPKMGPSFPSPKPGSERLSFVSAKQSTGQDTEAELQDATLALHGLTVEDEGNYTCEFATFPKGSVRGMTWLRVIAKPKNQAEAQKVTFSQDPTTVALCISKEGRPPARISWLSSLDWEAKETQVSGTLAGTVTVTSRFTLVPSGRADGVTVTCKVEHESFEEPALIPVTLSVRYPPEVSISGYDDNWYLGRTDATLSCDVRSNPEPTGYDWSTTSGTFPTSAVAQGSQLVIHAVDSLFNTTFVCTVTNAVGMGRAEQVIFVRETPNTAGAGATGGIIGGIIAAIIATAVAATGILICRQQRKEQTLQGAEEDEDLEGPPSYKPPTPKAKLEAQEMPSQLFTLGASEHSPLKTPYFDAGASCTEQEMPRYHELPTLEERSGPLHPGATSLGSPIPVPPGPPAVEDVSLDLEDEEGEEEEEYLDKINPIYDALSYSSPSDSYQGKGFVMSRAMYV
UniProt Q7Z3U7, sequence (Q7Z3U7 whole entry, looked up): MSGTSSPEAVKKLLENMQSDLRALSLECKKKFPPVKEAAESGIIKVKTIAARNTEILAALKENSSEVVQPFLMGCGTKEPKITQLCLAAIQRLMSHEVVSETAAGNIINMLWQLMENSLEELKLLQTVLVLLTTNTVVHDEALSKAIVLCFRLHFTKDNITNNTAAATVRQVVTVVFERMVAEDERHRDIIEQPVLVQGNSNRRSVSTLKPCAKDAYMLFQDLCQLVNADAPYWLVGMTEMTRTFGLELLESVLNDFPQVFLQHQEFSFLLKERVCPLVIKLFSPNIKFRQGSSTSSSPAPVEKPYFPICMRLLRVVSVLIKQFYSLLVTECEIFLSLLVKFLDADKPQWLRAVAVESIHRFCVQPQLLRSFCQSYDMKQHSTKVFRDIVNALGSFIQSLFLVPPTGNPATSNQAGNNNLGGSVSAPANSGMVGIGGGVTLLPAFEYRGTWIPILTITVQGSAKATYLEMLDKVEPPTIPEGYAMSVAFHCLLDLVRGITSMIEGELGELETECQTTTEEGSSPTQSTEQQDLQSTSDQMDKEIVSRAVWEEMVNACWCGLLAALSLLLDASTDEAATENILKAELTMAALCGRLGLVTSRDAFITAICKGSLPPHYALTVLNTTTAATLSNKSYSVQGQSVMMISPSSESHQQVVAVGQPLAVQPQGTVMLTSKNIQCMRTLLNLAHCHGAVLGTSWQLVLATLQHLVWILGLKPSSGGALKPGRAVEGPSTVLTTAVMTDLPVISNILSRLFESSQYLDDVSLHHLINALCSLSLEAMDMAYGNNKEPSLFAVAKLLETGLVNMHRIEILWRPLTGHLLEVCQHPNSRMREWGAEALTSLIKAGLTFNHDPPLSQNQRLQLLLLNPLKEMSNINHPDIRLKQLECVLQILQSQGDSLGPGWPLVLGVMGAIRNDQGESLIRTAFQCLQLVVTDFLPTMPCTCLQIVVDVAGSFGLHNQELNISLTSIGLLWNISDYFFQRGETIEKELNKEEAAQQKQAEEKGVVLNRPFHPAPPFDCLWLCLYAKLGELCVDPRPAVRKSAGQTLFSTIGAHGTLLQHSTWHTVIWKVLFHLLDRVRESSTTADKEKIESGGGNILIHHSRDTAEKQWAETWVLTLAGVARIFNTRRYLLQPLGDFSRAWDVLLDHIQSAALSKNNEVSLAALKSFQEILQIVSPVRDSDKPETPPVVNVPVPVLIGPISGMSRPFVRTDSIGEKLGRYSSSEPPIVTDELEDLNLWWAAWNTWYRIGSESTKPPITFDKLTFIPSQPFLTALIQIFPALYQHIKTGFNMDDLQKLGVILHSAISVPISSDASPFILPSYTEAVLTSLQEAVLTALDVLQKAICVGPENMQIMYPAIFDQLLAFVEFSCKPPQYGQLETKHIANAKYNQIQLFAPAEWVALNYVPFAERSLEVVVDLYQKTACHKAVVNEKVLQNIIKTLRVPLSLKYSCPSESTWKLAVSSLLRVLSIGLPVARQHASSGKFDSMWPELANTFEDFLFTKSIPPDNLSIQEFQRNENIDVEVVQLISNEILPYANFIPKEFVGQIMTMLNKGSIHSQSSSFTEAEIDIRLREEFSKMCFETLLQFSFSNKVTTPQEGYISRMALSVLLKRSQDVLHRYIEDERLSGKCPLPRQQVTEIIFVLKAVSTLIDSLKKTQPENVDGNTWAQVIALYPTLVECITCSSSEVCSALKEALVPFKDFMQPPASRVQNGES
UniProt Q9NRP0, sequence (Q9NRP0 whole entry, looked up): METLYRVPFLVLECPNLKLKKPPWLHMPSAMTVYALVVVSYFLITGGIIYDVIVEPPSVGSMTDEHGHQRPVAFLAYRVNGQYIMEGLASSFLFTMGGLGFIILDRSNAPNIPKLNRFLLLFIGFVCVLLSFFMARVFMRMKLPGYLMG
UniProt O95182, sequence (O95182 whole entry, looked up): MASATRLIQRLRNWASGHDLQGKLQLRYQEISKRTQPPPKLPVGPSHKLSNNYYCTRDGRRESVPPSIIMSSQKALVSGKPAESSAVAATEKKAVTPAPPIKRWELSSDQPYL

Target | log2 fold change (erlotinib) | log2 fold change [1] | log2 fold change [2] | log2 fold change [3] | log2 fold change [4] | log2 fold change [5] | log2 fold change [6] | log2 fold change [7] | log2 fold change [8] | log2 fold change [9] | log2 fold change (IRAK-1-4 Inhibitor I) | log2 fold change (ibrutinib) | log2 fold change [10] | log2 fold change (ralimetinib) | log2 fold change [11] | log2 fold change [12] | log2 fold change [13] | log2 fold change (pinometostat) | log2 fold change [14] | log2 fold change [15]
MON2 isoform 5 (UniProt Q7Z3U7) | 0.034 | 0.034 | 0.072 | -0.019 | 0.016 | 0.015 | 0.015 | 0.007 | -0.019 | 0.004 | 0.013 | -0.036 | -0.005 | 0.097 | -0.076 | -0.088 | 0.004 | 0.048 | -0.022 | 0.055
NPC1 (UniProt O15118) | 0.027 | -0.033 | -0.004 | 0.025 | -0.01 | 0.028 | 0.011 | -0.027 | 0.058 | 0.069 | 0.014 | 0.03 | 0.031 | -0.041 | 0.028 | -0.184 | 0.006 | -0.055 | 0.078 | -0.147
NECTIN2 (UniProt Q92692) | 0.002 | 0.005 | 0.064 | -0.006 | 0.002 | 0.008 | -0.04 | -0.041 | -0.045 | 0.077 | 0.025 | 0.02 | -0.023 | -0.035 | -0.03 | 0.182 | 0.024 | 0.009 | -0.015 | 0
MRPS9 (UniProt P82933) | -0.057 | -0.019 | -0.087 | 0.137 | 0.019 | 0.04 | 0.023 | 0.043 | 0.002 | -0.095 | -0.061 | 0.024 | -0.022 | -0.023 | 0.001 | -0.059 | 0.07 | 0.018 | -0.048 | -0.243 (active)
MRPS16 (UniProt Q9Y3D3) | -0.126 | 0 | -0.025 | 0.159 | 0.014 | 0.079 | 0.117 | 0.044 | -0.085 | -0.097 | -0.082 | 0.02 | -0.047 | -0.008 | -0.034 | -0.19 | 0.015 | 0.021 | 0 | -0.126
NTMT1 (UniProt Q9BV86) | 0.039 | 0.13 | 0.086 | 0.002 | 0.039 | 0.032 | 0.006 | 0.086 | -0.101 | 0.151 | 0 | 0.011 | -0.046 | -0.02 | -0.053 | 0.095 | -0.052 | -0.029 | -0.082 | 0.157
OSTC (UniProt Q9NRP0) | 0.021 | 0.024 | 0.022 | 0.017 | 0.004 | -0.001 | 0.014 | 0.048 | -0.041 | 0.088 | -0.002 | -0.013 | -0.022 | 0.004 | -0.055 | -0.377 (active) | -0.046 | -0.023 | -0.031 | 0.119
OXA1L (UniProt Q15070) | -0.014 | 0.029 | -0.005 | 0.012 | 0.01 | 0.021 | 0.006 | -0.029 | 0.012 | 0.043 | 0.05 | 0.011 | 0.03 | -0.037 | 0.006 | -0.209 | -0.004 | 0 | 0.016 | -0.018
MPHOSPH10 (UniProt O00566) | -0.079 | -0.005 | -0.412 | -0.023 | 0.031 | 0.061 | 0.07 | -0.004 | 0.024 | -0.023 | -0.215 | -0.022 | -0.064 | 0.144 | 0.089 | -0.071 | 0.053 | 0.113 | 0.021 | -0.56
NUP205 (UniProt Q92621) | 0.047 | 0.131 | -0.1 | -0.031 | 0.068 | 0 | 0.016 | -0.146 | -0.063 | -0.017 | -0.035 | -0.038 | -0.1 | -0.027 | 0.032 | -0.167 | -0.058 | 0 | -0.005 | 0.018
MRPS31 (UniProt Q92665) | 0.003 | 0.001 | -0.032 | 0.105 | -0.004 | 0.023 | 0.048 | 0.064 | 0.003 | -0.066 | -0.057 | 0.014 | -0.073 | -0.005 | -0.032 | -0.086 | 0.057 | 0.034 | 0.026 | -0.14
MRPS24 (UniProt Q96EL2) | -0.175 | 0.022 | -0.032 | 0.062 | 0.016 | -0.02 | 0.01 | 0.039 | 0.071 | -0.1 | -0.048 | 0.009 | -0.071 | -0.086 | -0.094 | -0.159 | 0.051 | 0.002 | -0.031 | -0.227
NUMA1 (UniProt Q14980) | -0.03 | -0.006 | -0.109 | 0.017 | 0.02 | 0.019 | 0.031 | -0.054 | -0.055 | -0.211 | -0.107 | -0.051 | -0.123 | 0.149 | 0.073 | -0.173 | -0.02 | 0.202 | -0.018 | -0.58 (active)
NDUFA7 (UniProt O95182) | -0.001 | -0.033 | 0.085 | 0.078 | -0.003 | 0.021 | 0 | 0.036 | 0.005 | 0.01 | 0.169 | 0.024 | -0.014 | -0.017 | -0.192 | -0.063 | 0.158 | 0.074 | 0.038 | 0.033
OXR1 (UniProt Q8N573) | 0.029 | 0.067 | 0.011 | 0.002 | 0.023 | 0.007 | -0.043 | -0.062 | -0.03 | 0.056 | 0.048 | 0.016 | -0.002 | -0.019 | -0.035 | -0.077 | -0.004 | 0.023 | -0.008 | 0.009
MRPL34 (UniProt Q9BQ48) | -0.029 | -0.167 | -0.116 | 0.101 | -0.048 | -0.03 | 0.006 | 0.018 | -0.004 | -0.174 | -0.046 | 0.107 | 0.092 | 0.164 | 0.042 | -0.137 | 0.102 | 0.196 | 0.086 | -0.51 (active)
